Inconclusive results are not listed. The source made the active and inactive calls. Unless noted, the call rests on the fitted dose curve.
Legend:
[1] = Nuclear factor erythroid 2-related factor 2/antioxidant responsive element (Nrf2/ARE) small molecule agonists: qHTS cell viability counter screen in human keratinocytes (AID 1919968; active means well fitted curve in the direction sought with a large enough effect in the repeat runs; an effect the other way counts as inactive or inconclusive; further: nearly all actives have a fitted effect of over 55% in size)
Outline: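 KeratinoSens HaCaT cells, 1,500/well, preincubated 5 h, then exposed to compounds in DMSO for 23 h at 37 C/5% CO2. Viability read as CellTiter-Fluor fluorescence after 1 h, in the same wells as the ARE-luciferase read.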

[2] = molecular target: Gonadotropin-releasing hormone receptor (Homo sapiens) (UniProt P30968); assay: Human gonadotropin-releasing hormone receptor (GnRHR) small molecule agonists, calcium flux assay in GnRHR-HEK293 cells (AID 1920063); further: nearly all actives have a fitted effect of over 35% in size
Gonadotropin-releasing hormone receptor (Homo sapiens), sequence (P30968 whole entry, looked up): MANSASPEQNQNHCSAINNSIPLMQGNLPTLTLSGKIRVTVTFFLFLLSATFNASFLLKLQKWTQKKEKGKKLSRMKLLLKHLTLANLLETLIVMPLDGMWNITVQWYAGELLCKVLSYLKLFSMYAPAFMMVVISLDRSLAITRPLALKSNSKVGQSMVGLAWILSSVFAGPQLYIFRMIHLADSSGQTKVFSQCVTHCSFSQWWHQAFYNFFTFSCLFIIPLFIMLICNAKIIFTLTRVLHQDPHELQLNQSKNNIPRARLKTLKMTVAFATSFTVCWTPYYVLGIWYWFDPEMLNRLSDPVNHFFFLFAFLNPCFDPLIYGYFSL
Outline: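 HEK293 cells stably expressing human GnRHR were dye-loaded for 1 h at 37 C. Compound was added in agonist mode and fluorescence (Ex/Em 480/540) recorded kinetically for 3 min. Fifteen concentrations, triplicates.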

[3] = molecular target: KiSS-1 receptor (Homo sapiens) (UniProt Q969F8); assay: Human kisspeptin (KISS1R) small molecule agonists, calcium flux assay in KISS1R-HEK293 cells (AID 1920064; active means well fitted curve in the direction sought with a large enough effect in the repeat runs; an effect the other way counts as inactive or inconclusive)
KiSS-1 receptor (Homo sapiens), sequence (Q969F8 whole entry, looked up): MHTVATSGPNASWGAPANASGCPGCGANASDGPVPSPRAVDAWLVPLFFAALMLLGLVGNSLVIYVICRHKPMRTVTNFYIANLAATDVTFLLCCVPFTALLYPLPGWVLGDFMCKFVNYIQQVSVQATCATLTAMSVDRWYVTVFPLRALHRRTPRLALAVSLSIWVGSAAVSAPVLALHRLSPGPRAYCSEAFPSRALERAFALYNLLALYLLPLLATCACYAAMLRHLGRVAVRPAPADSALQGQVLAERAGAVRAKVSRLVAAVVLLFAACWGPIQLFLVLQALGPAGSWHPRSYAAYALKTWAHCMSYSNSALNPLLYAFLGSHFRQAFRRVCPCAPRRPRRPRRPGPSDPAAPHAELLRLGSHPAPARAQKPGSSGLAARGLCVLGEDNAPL
Outline: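 HEK293 cells stably expressing human KISS1R were loaded with calcium dye for 1 h at 37 C, then given compound; fluorescence (Ex/Em 480/540) was read kinetically for 3 min. Fifteen concentrations, triplicate.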

[4] = G protein-coupled receptor (GPCR) small molecule agonists, calcium flux assay: HEK293 wild type cell line counter screen (AID 1920065)
Outline: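 Wild-type HEK293 cells plated 18 h, loaded with calcium dye 1 h at 37 C, then compounds added in agonist mode (ATP as positive control). Kinetic fluorescence Ex/Em 480/540 recorded 3 min at 1 sec intervals; 15 concentrations, triplicate.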

[5] = p53 small molecule agonists, cell-based qHTS assay with human liver microsomes: qHTS cell viability counter screen (AID 1963579); further: nearly all actives have a fitted effect of over 45% in size
Outline: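 p53RE-bla cells, 4,000/well, dosed 5 hours after plating, with human liver microsomes (0.5 mg/mL final) plus NADPH (0.5 mg/mL final), 16 hours at 37 C. Viability read as CellTiter-Glo luminescence after 30 min at room temperature.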

[6] = p53 small molecule agonists, cell-based qHTS assay with rat liver microsomes: qHTS cell viability counter screen (AID 1963580); further: nearly all actives have a fitted effect of over 45% in size
Outline: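 In HCT-116 cells carrying a p53 response element-bla reporter, compounds were metabolically activated in situ by rat liver microsomes with NADPH over 16 h. Cell ATP content then served as the cytotoxicity measure.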

[7] = p53 small molecule agonists, cell-based qHTS assay: qHTS cell viability counter screen (AID 1963581); further: nearly all actives have a fitted effect of over 45% in size
Outline: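 p53RE-bla HCT-116 cells, compounds added 5 h after plating and incubated 16 h at 37 C. Cytotoxicity measured in the same wells as intracellular ATP by CellTiter-Glo luminescence after 30 min at room temperature.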

[8] = molecular target: 5-hydroxytryptamine receptor 2A (Homo sapiens) (UniProt P28223); assay: 5-hydroxytryptamine receptor 2A (HTR2A) small molecule antagonists, cell-based qHTS assay (AID 1963586); further: nearly all actives have a fitted effect of over 45% in size
5-hydroxytryptamine receptor 2A (Homo sapiens), sequence (P28223 whole entry, looked up): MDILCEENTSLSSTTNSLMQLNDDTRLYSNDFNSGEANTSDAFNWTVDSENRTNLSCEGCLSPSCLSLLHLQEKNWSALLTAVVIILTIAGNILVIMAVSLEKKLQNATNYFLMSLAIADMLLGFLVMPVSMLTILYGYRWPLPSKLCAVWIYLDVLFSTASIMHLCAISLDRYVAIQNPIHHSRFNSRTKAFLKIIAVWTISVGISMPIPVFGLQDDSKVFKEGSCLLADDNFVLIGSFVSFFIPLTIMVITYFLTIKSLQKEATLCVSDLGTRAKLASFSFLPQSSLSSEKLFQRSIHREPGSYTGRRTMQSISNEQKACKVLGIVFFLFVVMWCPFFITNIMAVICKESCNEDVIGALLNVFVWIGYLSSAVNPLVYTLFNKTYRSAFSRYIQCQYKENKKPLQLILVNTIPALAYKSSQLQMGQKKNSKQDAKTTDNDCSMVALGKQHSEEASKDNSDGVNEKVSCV
Outline: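 Antagonist-mode intracellular calcium assay: DOI (4 nM) added after 5 min compound pre-incubation at room temperature to dye-loaded HTR2A-CHO cells. Fluorescence followed for 3 min, sampled every second.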

[9] = molecular target: 5-hydroxytryptamine receptor 2A (Homo sapiens) (UniProt P28223); assay: 5-hydroxytryptamine receptor 2A (HTR2A) small molecule agonists, cell-based qHTS assay (AID 1963587); further: nearly all actives have a fitted effect of over 30% in size
Outline: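 HTR2A-CHO cells, plated 18 h at 37 C/5% CO2, dye-loaded 1 h at 37 C; compounds in DMSO added by pin tool (agonist mode). Intracellular calcium flux read as kinetic fluorescence on FDSS over 2 min at 1 s intervals.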

[10] = molecular target: Muscarinic acetylcholine receptor M1 (Homo sapiens) (UniProt P11229); assay: Cholinergic receptor muscarinic 1 (CHRM1) small molecule antagonists, cell-based qHTS assay (AID 1963588); further: nearly all actives have a fitted effect of over 40% in size
Muscarinic acetylcholine receptor M1 (Homo sapiens), sequence (P11229 whole entry, looked up): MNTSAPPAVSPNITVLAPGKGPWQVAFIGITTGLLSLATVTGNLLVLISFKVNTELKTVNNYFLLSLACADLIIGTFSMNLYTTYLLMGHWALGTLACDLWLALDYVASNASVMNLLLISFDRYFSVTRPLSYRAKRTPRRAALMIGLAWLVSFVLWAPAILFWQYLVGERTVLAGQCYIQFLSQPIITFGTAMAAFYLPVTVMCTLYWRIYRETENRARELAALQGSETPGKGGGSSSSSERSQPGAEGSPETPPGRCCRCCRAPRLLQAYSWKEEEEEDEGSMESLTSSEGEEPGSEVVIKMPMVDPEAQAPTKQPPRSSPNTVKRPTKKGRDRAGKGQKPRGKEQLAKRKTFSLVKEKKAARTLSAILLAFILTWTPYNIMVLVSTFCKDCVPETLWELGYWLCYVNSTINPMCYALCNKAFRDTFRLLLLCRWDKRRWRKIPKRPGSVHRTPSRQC
Outline: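 CHRM1-CHO calcium-flux assay, antagonist mode. Cells were seeded 18 h, dye-loaded 1 h at 37 C and given compound for 5 min at RT, then acetylcholine was added at 50nM. FDSS fluorescence was read 3 min; 15 concentrations, three runs.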

[11] = molecular target: Muscarinic acetylcholine receptor M1 (Homo sapiens) (UniProt P11229); assay: Cholinergic receptor muscarinic 1 (CHRM1) small molecule agonists, cell-based qHTS assay (AID 1963589); further: nearly all actives have a fitted effect of over 35% in size
Outline: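 CHO cells stably expressing human CHRM1 were loaded with calcium dye for 1 h at 37 C, then compound was added in agonist mode. Intracellular calcium fluorescence was followed kinetically at 1 s intervals. Fifteen concentrations were tested in three independent runs.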

[12] = cAMP Responsive Elements (CRE) small molecule agonists, cell-based qHTS assay (AID 1963590)
Outline: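 CRE-bla HEK 293T cells, 2,000/well in DMEM with 10% dialyzed FBS and 25 mM HEPES, pre-incubated 18 h at 37 C, then exposed to compound 3 h at 37 C. Beta-lactamase reporter read with LiveBLAzer B/G FRET substrate after 2 h at room temperature.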

[13] = cAMP Responsive Elements (CRE) small molecule antagonists, cell-based qHTS assay (AID 1963591; active means well fitted inhibition curve with a large enough effect in the signal ratio in the repeat runs, not every such curve was filed as active; the % refers to the signal ratio)
Outline: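 CRE-bla HEK293T cells plated 18 h, then given compound plus NKH477 at 0.25 uM final for 3 h at 37C. Beta-lactamase reporter read with LiveBLAzer B/G FRET substrate after 2 h at room temperature.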

[14] = molecular target: Beta-2 adrenergic receptor (Homo sapiens) (UniProt P07550); assay: Adrenergic beta2 receptor (ADRB2) small molecule antagonists, cell-based qHTS assay (AID 1963592); further: series mostly up to about 92 µM; nearly all actives have a fitted effect of over 50% in size
Beta-2 adrenergic receptor (Homo sapiens), sequence (P07550 whole entry, looked up): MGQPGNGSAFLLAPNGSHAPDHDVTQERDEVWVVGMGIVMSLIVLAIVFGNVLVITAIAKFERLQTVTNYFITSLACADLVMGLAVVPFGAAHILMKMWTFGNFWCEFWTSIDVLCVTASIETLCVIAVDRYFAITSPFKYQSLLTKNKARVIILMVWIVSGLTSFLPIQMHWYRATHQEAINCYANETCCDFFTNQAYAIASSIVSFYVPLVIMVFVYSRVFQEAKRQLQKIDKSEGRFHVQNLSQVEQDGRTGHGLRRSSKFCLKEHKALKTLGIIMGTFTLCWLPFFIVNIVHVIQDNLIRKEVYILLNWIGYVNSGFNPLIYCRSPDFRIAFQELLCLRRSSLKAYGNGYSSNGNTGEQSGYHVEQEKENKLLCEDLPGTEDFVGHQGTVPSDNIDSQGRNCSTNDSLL
Outline: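 Cells (CHO, stable ADRB2 overexpression) incubated 18-20hr at 37C; compounds added from DMSO; agonist mix (1nM isoproterenol, 100uM IBMX, 25uM Ro-20-1724) added; 0.5hr RT; d2-cAMP and anti-cAMP-cryptate added; 1hr RT; 665/615 nm read.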

[15] = molecular target: Beta-2 adrenergic receptor (Homo sapiens) (UniProt P07550); assay: Adrenergic beta2 receptor (ADRB2) small molecule agonists, cell-based qHTS assay (AID 1963593);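 further: CHO cells stably overexpressing human ADRB2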
Outline: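 CHO cells stably over-expressing ADRB2 were plated overnight at 37C, then dosed with compounds plus a stimulation mix containing 100uM IBMX and 25uM Ro-20-1724 for 0.5hr at room temperature. cAMP was measured by HTRF competition, 1hr.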

[16] = molecular target: D(2) dopamine receptor (Homo sapiens) (UniProt P14416); assay: Dopamine D2 receptor (DRD2) small molecule agonists, cell-based qHTS assay (AID 1963594); further: nearly all actives have a fitted effect of over 35% in size
D(2) dopamine receptor (Homo sapiens), sequence (P14416 whole entry, looked up): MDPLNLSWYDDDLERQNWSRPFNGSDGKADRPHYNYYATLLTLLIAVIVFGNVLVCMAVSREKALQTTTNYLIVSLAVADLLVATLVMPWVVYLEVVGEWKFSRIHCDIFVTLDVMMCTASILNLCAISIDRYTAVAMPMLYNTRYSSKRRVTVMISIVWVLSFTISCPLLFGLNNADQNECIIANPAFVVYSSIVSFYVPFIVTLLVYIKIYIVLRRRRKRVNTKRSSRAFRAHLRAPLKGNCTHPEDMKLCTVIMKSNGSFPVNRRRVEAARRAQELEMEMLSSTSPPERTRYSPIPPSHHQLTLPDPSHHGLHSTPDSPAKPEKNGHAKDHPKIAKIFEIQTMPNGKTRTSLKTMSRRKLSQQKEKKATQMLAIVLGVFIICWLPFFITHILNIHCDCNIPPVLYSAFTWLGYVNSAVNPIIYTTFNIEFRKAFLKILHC
Outline: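 HEK293 cells stably expressing DRD2 were cultured 24 h at 37 C, then given Ro20-1724 (0.1 mM final) and compounds for 10 min at room temperature. NKH477 (200nM) was then added for 30 min. cAMP was read by HTRF.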

[17] = molecular target: D(2) dopamine receptor (Homo sapiens) (UniProt P14416); assay: Dopamine D2 receptor (DRD2) small molecule antagonists, cell-based qHTS assay (AID 1963595; active means well fitted inhibition curve with a large enough effect in the signal ratio in the repeat runs, with a control signal flat; the % refers to the signal ratio)
Outline: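 HTRF cAMP read-out at 665 and 620 nm emission (340 nm excitation). Antagonist mode: compounds were tested against 12 nM quinpirole in DRD2-HEK293 cells, with 200 nM NKH477 raising cAMP and 0.1 mM Ro20-1724 blocking its breakdown.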
On the % scale 0 is the no-effect control and ±100 the full control effect.

CC(=O)O
inactive: Potency [1] | Potency [2] | Potency [3] | Potency [4] | Potency [5] | Potency [6] | Potency [7] | Potency [8] | Potency [9] | Potency [10] | Potency [11] | Potency [12] | Potency [13] | Potency [14] | activation [15] -4.33% [at 8.39 µM] | Potency [16] | Potency [17]

Nc1ccc(-c2ccc(N)c(N)c2)cc1N
inactive: Potency [1] | Potency [2] | Potency [3] | Potency [4] | Potency [5] | Potency [6] | Potency [7] | Potency [8] | Potency [9] | Potency [10] | Potency [11] | Potency [12] | Potency [13] | Potency [14] | Potency [16] | Potency [17]

Sc1ccccc1
inactive: Potency [1] | Potency [2] | Potency [3] | Potency [4] | Potency [5] | Potency [6] | Potency [7] | Potency [8] | Potency [10] | Potency [11] | Potency [12] | Potency [13] | Potency [14] | Potency [15] | Potency [16]

[Cl-].[Cl-].[Cl-].[Fe+3]
inactive: Potency [1] | Potency [2] | Potency [3] | Potency [4] | Potency [5] | Potency [6] | Potency [7] | Potency [9] | Potency [10] | Potency [11] | Potency [12] | Potency [13] | Potency [17]

From PubChem BioAssay (Tox21)
